Source: PubChem BioAssay (Tox21)
Results filed as inconclusive are left out. Active and inactive are the calls of the source. Unless noted, calls follow the shape of the dose curve; as a rule, active = well fitted curve in the direction sought with a large enough effect in the repeat runs; inconclusive = weak or mixed curves; inactive = no such curve, though single readings can be large; an effect the other way counts as inactive or inconclusive.

Tests used:
[1] = qHTS assay to identify small molecule agonists of H2AX (AID 1224845; active = well fitted activation curve with a large enough effect in the signal ratio in the repeat runs, not every such curve was filed as active; the % refers to the signal ratio)
In short: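 Phospho-H2AX Ser139 measured by HTRF (ex 320 nm; em 665 and 620 nm) after 24 hr antibody incubation. Compounds, 15 concentrations, 0.76% DMSO, were applied to CHO-K1 cells for 3hr at 37C before lysis.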

[2] = qHTS assay to identify small molecule agonists of the hypoxia (HIF-1) signaling pathway (AID 1224846; active = well fitted activation curve with a large enough effect in the signal ratio in the repeat runs, not every such curve was filed as active; the % refers to the signal ratio)
In short: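 ME-180 HRE-bla reporter cells; compounds in DMSO, 17 h at 37C; read-out beta-lactamase via CCF4-AM FRET.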

[3] = qHTS assay to identify small molecule antagonists of the estrogen related receptor (ERR) signaling pathway from Tox21 library (AID 1224848); also: nearly all actives have a fitted effect of over 50% in size
In short: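 ERR cell line, 2,000 cells/well. 6 h settle, then compound (DMSO) added; 18 h at 37 C; ONE-Glo luminescence after 30 min RT.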

[4] = qHTS assay to identify small molecule agonists of the estrogen related receptor (ERR) signaling pathway from Tox21 library (AID 1224849; calls by dose curve; also: nearly all actives have a fitted effect of over 15% in size)
In short: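 Luciferase activity in ERR pathway reporter cells served as the agonist readout; exposure lasted 18 h at 37 C, with ONE-Glo detection after 30 min at room temperature.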

[5] = qHTS RealTime-Glo MT Cell Viability Assay in HepG2 cells - 24 hour (AID 1224867); also: nearly all actives have a fitted effect of over 50% in size
In short: (§1)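 Compound treatment began 5 h after plating HepG2 cells (600/well) with NanoLuc luciferase and prosubstrate. Plates stayed at 37 C for 40 h; luminescence was captured at six time points, 0 h through 40 h.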

[6] = qHTS RealTime-Glo MT Cell Viability Assay in HEK293 cells - 32 hour (AID 1224868); also: top concentration of the series differs between compounds; nearly all actives have a fitted effect of over 50% in size
In short: (§2)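 Quantitative high-throughput screen of the Tox21 10K library in HEK293: cells and RealTime-Glo reagents plated together, compound added at 5 h, luminescence monitored through 40 h at 37 C.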

[7] = A CellTox Green Cytotoxicity Assay to monitor cytotoxicity in HEK293 cells - 0 hour (AID 1224869); also: nearly all actives have a fitted effect of over 50% in size
In short: (§3)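 Real-time, in one plate: 600 HEK293 cells/well with dead-cell DNA dye, pinned compound after 5 h, 37 C incubation over 40 h; viable cells give no appreciable fluorescence.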

[8] = qHTS RealTime-Glo MT Cell Viability Assay in HepG2 cells - 40 hour (AID 1224870); also: nearly all actives have a fitted effect of over 50% in size
In short: (§4)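 Real-time viability: cells seeded at 600 per well together with NanoLuc and cell-permeant prosubstrate, compounds added after 5 h incubation. Luminescence tracked at 0, 8, 16, 24, 32 and 40 h of exposure.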

[9] = A CellTox Green Cytotoxicity Assay to monitor cytotoxicity in HEK293 cells - 40 hour (AID 1224871); also: nearly all actives have a fitted effect of over 45% in size
In short: as §3

[10] = qHTS RealTime-Glo MT Cell Viability Assay in HEK293 cells - 16 hour (AID 1224872)
In short: as §2

[11] = qHTS RealTime-Glo MT Cell Viability Assay in HepG2 cells - 8 hour (AID 1224873); also: nearly all actives have a fitted effect of over 55% in size
In short: as §4

[12] = qHTS RealTime-Glo MT Cell Viability Assay in HEK293 cells - 40 hour (AID 1224874); settings: RealTime-Glo luminescence; max response: hits give low values; also: nearly all actives have a fitted effect of over 50% in size
In short: (§5)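 Kinetic, non-lysing viability readout. Seed HEK293 (600/well) with reagent, incubate 5 h at 37 C/5% CO2, pin 23 nL compound in DMSO, incubate at 37 C, read luminescence at 0, 8, 16, 24, 32, 40 h.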

[13] = A CellTox Green Cytotoxicity Assay to monitor cytotoxicity in HEK293 cells - 24 hour (AID 1224875); also: series mostly up to about 77 µM; nearly all actives have a fitted effect of over 45% in size
In short: as §3

[14] = A CellTox Green Cytotoxicity Assay to monitor cytotoxicity in HepG2 cells - 16 hour (AID 1224876); also: nearly all actives have a fitted effect of over 45% in size
In short: (§6)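 Cytotoxicity was tracked as dead-cell DNA fluorescence in HepG2 cells treated with test compounds at 37 C; each time-point value comes from one kinetic series spanning 0, 8, 16, 24, 32 and 40 h.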

[15] = qHTS RealTime-Glo MT Cell Viability Assay in HepG2 cells - 32 hour (AID 1224877); also: nearly all actives have a fitted effect of over 55% in size
In short: as §1

[16] = A CellTox Green Cytotoxicity Assay to monitor cytotoxicity in HepG2 cells - 24 hour (AID 1224878); also: nearly all actives have a fitted effect of over 45% in size
In short: as §6

[17] = A CellTox Green Cytotoxicity Assay to monitor cytotoxicity in HepG2 cells - 40 hour (AID 1224879); also: nearly all actives have a fitted effect of over 40% in size
In short: as §6

[18] = qHTS RealTime-Glo MT Cell Viability Assay in HEK293 cells - 0 hour (AID 1224880)
In short: as §5

[19] = A CellTox Green Cytotoxicity Assay to monitor cytotoxicity in HEK293 cells - 32 hour (AID 1224881); also: nearly all actives have a fitted effect of over 40% in size
In short: as §3

[20] = qHTS assay to identify small molecule agonists of H2AX - cell viability counter screen (AID 1224847; calls by dose curve; also: top concentration of the series differs between compounds; nearly all actives have a fitted effect of over 30% in size)
In short: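 We seed wild-type CHO-K1 cells overnight, treat them for 3 hr at 37C with compounds in 15-concentration series, and quantify remaining viability by CellTiter-Glo luminescence.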
% is scaled to controls: 0 for no effect and ±100 for the full control effect.

c1ccc2sc(SN3CCOCC3)nc2c1
inactive: Potency [1] | outcome [2] | Potency [3] | outcome [4] | outcome [5] | Potency [6] | outcome [7] | Potency [8] | Potency [9] | Potency [10] | outcome [11] | max response [12] 4.29% | outcome [13] | outcome [14] | Potency [15] | outcome [16] | Potency [17] | Potency [18] | outcome [19]

CO[C@@]1(NC(=O)CSC[C@@H](N)C(=O)O)C(=O)N2C(C(=O)O)=C(CSc3nnnn3C)CS[C@@H]21
inactive: Potency [1] | outcome [2] | Potency [3] | outcome [4] | outcome [5] | Potency [6] | outcome [7] | Potency [8] | Potency [9] | Potency [10] | outcome [11] | max response [12] -2.75% | outcome [13] | outcome [14] | Potency [15] | outcome [16] | Potency [17] | Potency [18] | outcome [19]

CC(C)(C#N)Nc1nc(Cl)nc(NC2CC2)n1
inactive: Potency [1] | outcome [2] | outcome [20] | outcome [5] | Potency [6] | outcome [7] | Potency [9] | Potency [10] | outcome [11] | max response [12] 1.79% | outcome [13] | outcome [14] | Potency [15] | outcome [16] | Potency [17] | outcome [19]

CCCCN(CCC(=O)OCC)C(C)=O
inactive: Potency [1] | outcome [2] | outcome [20] | outcome [5] | Potency [6] | outcome [7] | Potency [9] | Potency [10] | outcome [11] | max response [12] 0.53% | outcome [13] | outcome [14] | Potency [15] | outcome [16] | Potency [17] | Potency [18] | outcome [19]

CCNS(=O)(=O)c1ccc(C)cc1
inactive: Potency [1] | outcome [2] | outcome [20] | outcome [5] | Potency [6] | outcome [7] | Potency [8] | Potency [10] | outcome [11] | max response [12] 0.516% | outcome [13] | outcome [14] | Potency [15] | outcome [16]

C=C[Si](OC(C)=O)(OC(C)=O)OC(C)=O
inactive: Potency [1] | outcome [2] | outcome [20] | outcome [5] | Potency [6] | outcome [7] | Potency [9] | Potency [10] | outcome [11] | max response [12] 4.65% | outcome [13] | outcome [14] | Potency [15] | outcome [16] | Potency [17] | Potency [18] | outcome [19]

O=C(O)CCCC[P+](c1ccccc1)(c1ccccc1)c1ccccc1
inactive: Potency [1] | outcome [2] | outcome [20] | outcome [5] | Potency [6] | outcome [7] | Potency [9] | Potency [10] | outcome [11] | max response [12] -10.4% | outcome [13] | Potency [15] | Potency [18] | outcome [19]

COc1ccnc(CS(=O)c2nc3cc(OC(F)F)ccc3[nH]2)c1OC (stereo unspecified)
inactive: Potency [1] | outcome [2] | outcome [20] | outcome [7] | Potency [8] | Potency [9] | Potency [10] | outcome [11] | outcome [13] | outcome [14] | Potency [15] | outcome [16] | Potency [17] | outcome [19]

CC(C)C(=O)OC(=O)C(C)C
inactive: Potency [1] | outcome [2] | outcome [20] | outcome [5] | Potency [6] | outcome [7] | Potency [9] | Potency [10] | outcome [11] | max response [12] 3.07% | outcome [13] | outcome [14] | Potency [15] | Potency [17] | Potency [18] | outcome [19]
